# Results filed as inconclusive are left out. Entries that show only a call come without a potency. A number with no mark means an inactive call. Active and inactive are the calls of the source. Calls follow the shape of the dose curve; as a rule, active = well fitted curve in the direction sought with a large enough effect; inconclusive = small, poorly fitted or top-dose-only effect, or another doubt; inactive = no such curve, though single readings can be large; an effect the other way counts as inactive or inconclusive. Where a SMILES comes first, the peptide text is derived from it. [ ]: non-standard residue; d: D form. pGlu = O=C1CC[C@@H](C(=O)O)N1; Thz = O=C(O)[C@@H]1CSCN1
# Columns and labels:
# C33A = assay: Primary qHTS to identify gynecologic anti-cancer compounds using libraries of approved drugs and bioactive compounds (AID 1345084); conditions: Gynecologic cancer cell panel viability, ATPlite luminescence, 48 h; series mostly up to 57.5 µM; also: nearly all actives have a fitted effect of over 55% in size; also: potency is read from the fitted curve at half-maximal effect
# Outline: (§1)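 Measured: luminescence after ATPlite addition (15 min, RT). Exposure: 48 h, 37 C, 5% CO2.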
# CAOV3 = assay: as above; conditions: Gynecologic cancer cell panel viability, ATPlite luminescence, 48 h; series mostly up to 57.5 µM
# Outline: as §1
# CASKI = assay: as above; conditions: Gynecologic cancer cell panel viability, ATPlite luminescence, 48 h; series mostly up to 57.5 µM
# Outline: as §1
# Es-2 = assay: as above; conditions: Gynecologic cancer cell panel viability, ATPlite luminescence, 48 h; series mostly up to 57.5 µM
# Outline: as §1
# HeLa = assay: as above; conditions: Gynecologic cancer cell panel viability, ATPlite luminescence, 48 h; series mostly up to 57.5 µM
# Outline: as §1
# Hek293T = assay: as above; conditions: Gynecologic cancer cell panel viability, ATPlite luminescence, 48 h, control line for the selectivity index; series mostly up to 57.5 µM
# Outline: as §1
# JEG-3 = assay: as above; conditions: Gynecologic cancer cell panel viability, ATPlite luminescence, 48 h; series mostly up to 57.5 µM
# Outline: as §1
# OV90 = assay: as above; conditions: Gynecologic cancer cell panel viability, ATPlite luminescence, 48 h; series mostly up to 57.5 µM
# Outline: as §1
# PA-1 = assay: as above; conditions: Gynecologic cancer cell panel viability, ATPlite luminescence, 48 h; series mostly up to 57.5 µM
# Outline: as §1
# SKOV3 = assay: as above; conditions: Gynecologic cancer cell panel viability, ATPlite luminescence, 48 h; series mostly up to 57.5 µM
# Outline: as §1
# Tov-21-G = assay: as above; conditions: Gynecologic cancer cell panel viability, ATPlite luminescence, 48 h; series mostly up to 57.5 µM
# Outline: as §1
# Tov112D = assay: as above; conditions: Gynecologic cancer cell panel viability, ATPlite luminescence, 48 h; series mostly up to 57.5 µM
# Outline: as §1
# [1] = Drug repurposing screens with cells derived from glioblastoma tumor samples (AID 1345199); conditions: GBM patient neurospheres viability, ATP luminescence, 48 h; also: nearly all actives have a fitted effect of over 40% in size; also: potency is read from the fitted curve at half-maximal effect
# Outline: (§2)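 Primary testing used CD133+ neurospheres from four GBM patients, seven concentrations, 48 h exposure and ATP-based viability; confirmation added three slower-growing patient lines.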
# astro = assay: as above; conditions: viability, ATP luminescence, 48 h; series mostly up to 45.9 µM
# Outline: as §2
# NIH3T3 = assay: qHTS assay to identify novel small-molecules to repurpose for Merkel cell carcinoma treatment (AID 1296009); conditions: MCC and control cell lines, CellTiter-Glo viability, 72 h; at 44.8 µM (top of the series) unless noted; also: nearly all actives have a fitted effect of over 60% in size
# Outline: (§3)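 Cell viability, measured as CellTiter-Glo luminescence, was normalized between DMSO and no-cell wells. The cells had been exposed to 8- or 11-point compound dilutions for 72 hr at 37 degree celsius.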
# WaGa = assay: as above; conditions: MCC and control cell lines, CellTiter-Glo viability, 72 h; series mostly up to 46 µM
# Outline: as §3
# [2] = at 45.9 µM (top of the series), tumour line B
# [3] = at 45.9 µM (top of the series), tumour line D
# [4] = at 46.1 µM (top of the series), tumour line C
# [5] = at 46 µM (top of the series), tumour line A
# [6] = at 20 µM (top of the series), tumour line C
structure (smiles),measurement,setting,value
COc1cc(CNC(=O)CCCC/C=C/C(C)C)ccc1O,Potency,C33A,inactive
same,Potency,CAOV3,inactive
same,Potency,CASKI,inactive
same,Potency,Es-2,inactive
same,Potency,HeLa,inactive
same,Potency,Hek293T,inactive
same,Potency,JEG-3,inactive
same,Potency,OV90,inactive
same,Potency,PA-1,inactive
same,Potency,SKOV3,inactive
same,Potency,Tov-21-G,inactive
same,Potency,Tov112D,inactive
same,"activity, negative = cell killing",[1]; [2],-4.61%
same,"activity, negative = cell killing",[1]; [3],-7.09%
same,"activity, negative = cell killing",[1]; [4],17.4%
same,Potency,[1]; tumour line A,11.2 µM (active)
same,Potency,astro,inactive
O=C(O)CC1CC(c2ccccc2)=NO1 (stereo not drawn),Potency,C33A,inactive
same,Potency,CAOV3,inactive
same,Potency,CASKI,inactive
same,Potency,Es-2,inactive
same,Potency,HeLa,inactive
same,Potency,Hek293T,inactive
same,Potency,JEG-3,inactive
same,Potency,OV90,inactive
same,Potency,PA-1,inactive
same,Potency,SKOV3,inactive
same,Potency,Tov-21-G,inactive
same,Potency,Tov112D,inactive
CN1[C@@H]2CC[C@H]1CC(OC(c1ccccc1)c1ccccc1)C2 (stereo partly drawn),Potency,C33A,inactive
same,Potency,CAOV3,inactive
same,Potency,CASKI,inactive
same,Potency,Es-2,inactive
same,Potency,HeLa,inactive
same,Potency,Hek293T,inactive
same,Potency,JEG-3,inactive
same,Potency,PA-1,inactive
same,Potency,SKOV3,inactive
same,Potency,Tov-21-G,inactive
same,Potency,Tov112D,inactive
same,"activity, negative = cell killing",[1]; [2],-9.62%
same,Potency,[1]; tumour line A,7.08 µM (active)
same,Potency,astro,inactive
CC1(C)S[C@@H]2[C@H](NC(=O)[C@H](NC(=O)N3CCN(S(C)(=O)=O)C3=O)c3ccccc3)C(=O)N2[C@H]1C(=O)O,outcome,NIH3T3,inactive
same,Potency,C33A,inactive
same,Potency,CAOV3,inactive
same,Potency,CASKI,inactive
same,Potency,Es-2,inactive
same,Potency,HeLa,inactive
same,Potency,Hek293T,inactive
same,Potency,JEG-3,inactive
same,Potency,OV90,inactive
same,Potency,PA-1,inactive
same,Potency,Tov-21-G,inactive
same,Potency,Tov112D,inactive
same,"activity, negative = cell killing",[1]; [2],-6.53%
same,"activity, negative = cell killing",[1]; [3],-7.16%
same,"activity, negative = cell killing",[1]; [5],-8.92%
same,"activity, negative = cell killing",[1]; [4],-22.9%
same,Potency,astro,inactive
C#CC1(O)CC[C@H]2[C@@H]3CCC4=CCCC[C@@H]4[C@H]3CC[C@@]21C (stereo partly drawn),Potency,C33A,inactive
same,Potency,CAOV3,inactive
same,Potency,CASKI,inactive
same,Potency,Es-2,inactive
same,Potency,HeLa,inactive
same,Potency,Hek293T,inactive
same,Potency,JEG-3,inactive
same,Potency,OV90,inactive
same,Potency,Tov-21-G,inactive
same,Potency,Tov112D,inactive
same,"activity, negative = cell killing",[1]; [6],-10.1%
same,Potency,[1]; tumour line A,11.2 µM (active)
Nc1ccc(O)c([N+](=O)[O-])c1,Potency,C33A,inactive
same,Potency,CAOV3,inactive
same,Potency,CASKI,inactive
same,Potency,Es-2,inactive
same,Potency,HeLa,inactive
same,Potency,Hek293T,inactive
same,Potency,JEG-3,inactive
same,Potency,PA-1,inactive
same,Potency,SKOV3,inactive
same,Potency,Tov-21-G,inactive
same,Potency,Tov112D,inactive
O=C(O)[C@H](CC(=O)N1C[C@H]2CCCC[C@H]2C1)Cc1ccccc1,Potency,C33A,inactive
same,Potency,CAOV3,inactive
same,Potency,CASKI,inactive
same,Potency,Es-2,inactive
same,Potency,HeLa,inactive
same,Potency,Hek293T,inactive
same,Potency,JEG-3,inactive
same,Potency,OV90,inactive
same,Potency,PA-1,inactive
same,Potency,SKOV3,inactive
same,Potency,Tov-21-G,inactive
same,Potency,Tov112D,inactive
same,"activity, negative = cell killing",[1]; [2],-13.2%
same,"activity, negative = cell killing",[1]; [3],-11.7%
same,"activity, negative = cell killing",[1]; [5],-25.9%
same,"activity, negative = cell killing",[1]; [4],-20.5%
O=C1CC[C@@H](C(=O)N2CSC[C@H]2C(=O)O)N1 ([pGlu]-[Thz]-OH),outcome,NIH3T3,inactive
same,Potency,C33A,inactive
same,Potency,CAOV3,inactive
same,Potency,CASKI,inactive
same,Potency,Es-2,inactive
same,Potency,HeLa,inactive
same,Potency,Hek293T,inactive
same,Potency,JEG-3,inactive
same,Potency,OV90,inactive
same,Potency,PA-1,inactive
same,Potency,SKOV3,inactive
same,Potency,Tov-21-G,inactive
same,Potency,Tov112D,inactive
same,"activity, negative = cell killing",[1]; [2],-16.5%
same,"activity, negative = cell killing",[1]; [3],-0.509%
same,"activity, negative = cell killing",[1]; [5],-28.4%
same,"activity, negative = cell killing",[1]; [4],-18.5%
COC(=O)[C@H]1[C@H]2C[C@@H]3c4[nH]c5cc(OC)ccc5c4CCN3C[C@H]2C[C@@H](OC(=O)/C=C/c2cc(OC)c(OC)c(OC)c2)[C@@H]1OC,outcome,NIH3T3,inactive [at 17.4 µM]
same,Potency,C33A,inactive
same,Potency,CAOV3,inactive
same,Potency,CASKI,inactive
same,Potency,Es-2,inactive
same,Potency,HeLa,inactive
same,Potency,Hek293T,inactive
same,Potency,JEG-3,inactive
same,Potency,OV90,inactive
same,Potency,PA-1,inactive
same,Potency,SKOV3,inactive
same,Potency,Tov-21-G,inactive
same,Potency,Tov112D,inactive
same,"activity, negative = cell killing",[1]; [6],-5.29%
same,"activity, negative = cell killing","[1]; at 21.2 µM (top of the series), tumour line D",-21.8%
same,Potency,[1]; tumour line A,10 µM (active)
same,Potency,astro,inactive
O=C(CS)Nc1ccccc1,Potency,WaGa,inactive
same,Potency,C33A,inactive
same,Potency,CAOV3,inactive
same,Potency,CASKI,inactive
same,Potency,Es-2,inactive
same,Potency,HeLa,inactive
same,Potency,Hek293T,inactive
same,Potency,JEG-3,inactive
same,Potency,OV90,inactive
same,Potency,PA-1,inactive
same,Potency,SKOV3,inactive
same,Potency,Tov-21-G,inactive
same,Potency,Tov112D,inactive
same,"activity, negative = cell killing",[1]; [4],-39.6%
same,Potency,[1]; tumour line D,12.6 µM (active)
NS(=O)(=O)c1ccc(-n2nc(C(F)(F)F)cc2-c2ccc(Cl)cc2)cc1,Potency,C33A,inactive
same,Potency,CAOV3,inactive
same,Potency,CASKI,inactive
same,Potency,Es-2,inactive
same,Potency,HeLa,inactive
same,Potency,Hek293T,inactive
same,Potency,JEG-3,inactive
same,Potency,OV90,inactive
same,Potency,PA-1,inactive
same,Potency,SKOV3,inactive
same,Potency,Tov-21-G,inactive
same,Potency,Tov112D,inactive
COC(=O)Nc1nc2ccc(C(=O)C3CC3)cc2[nH]1,Potency,C33A,12.6 µM (active)
same,Potency,CAOV3,inactive
same,Potency,Es-2,3.16 µM (active)
same,Potency,HeLa,2 µM (active)
same,Potency,JEG-3,7.94 µM (active)
same,Potency,OV90,11.2 µM (active)
same,Potency,PA-1,1.12 µM (active)
same,Potency,SKOV3,10 µM (active)
same,Potency,Tov-21-G,1.41 µM (active)
same,Potency,Tov112D,1.58 µM (active)
O=Cc1ccc(O)c(O)c1O,Potency,C33A,inactive
same,Potency,CAOV3,inactive
same,Potency,CASKI,inactive
same,Potency,Es-2,inactive
same,Potency,HeLa,inactive
same,Potency,Hek293T,inactive
same,Potency,JEG-3,inactive
same,Potency,OV90,inactive
same,Potency,PA-1,inactive
same,Potency,SKOV3,inactive
same,Potency,Tov-21-G,inactive
same,Potency,Tov112D,inactive
CS(=O)(=O)c1ccc(-n2nc(C(F)(F)F)cc2-c2ccc(F)cc2)cc1,Potency,C33A,inactive
same,Potency,CAOV3,inactive
same,Potency,CASKI,inactive
same,Potency,Es-2,inactive
same,Potency,HeLa,inactive
same,Potency,Hek293T,inactive
same,Potency,JEG-3,inactive
same,Potency,OV90,inactive
same,Potency,PA-1,inactive
same,Potency,SKOV3,inactive
same,Potency,Tov-21-G,inactive
same,Potency,Tov112D,inactive
S=c1[nH]c2ccccc2s1,Potency,C33A,inactive
same,Potency,CAOV3,inactive
same,Potency,CASKI,inactive
same,Potency,Es-2,inactive
same,Potency,HeLa,inactive
same,Potency,Hek293T,inactive
same,Potency,JEG-3,inactive
same,Potency,OV90,inactive
same,Potency,PA-1,inactive
same,Potency,Tov-21-G,inactive
same,Potency,Tov112D,inactive
same,"activity, negative = cell killing",[1]; [2],-16.2%
same,"activity, negative = cell killing",[1]; [4],-8.66%
same,Potency,[1]; tumour line A,39.8 µM (active)

# Reference: PubChem BioAssay (NCATS)
